# Assay results reported in PubChem BioAssay.
# Activity calls are given as the source filed them.
# Columns and labels:
# [1] = test system: Noggin (protein binding on small-molecule microarray); experiment: small molecules binding Noggin protein – biochemical, 635/667 nm fluorescence, primary screen (AID 1095); conditions: 635 nm fluorescence, higher = more signal;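 further: score merges 667 nm feature fluorescence with signal to noise over triplicate slides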
# [2] = biological target: Neurogenic locus notch homolog protein 3 (Homo sapiens) (UniProt Q9UM47); experiment: small molecules binding NOTCH3 protein – biochemical, 635/667 nm fluorescence, primary screen (AID 1096); conditions: small-molecule microarray, 635 nm fluorescence, higher = more signal
# Sequence of Neurogenic locus notch homolog protein 3 (Homo sapiens) (Q9UM47 whole entry, looked up): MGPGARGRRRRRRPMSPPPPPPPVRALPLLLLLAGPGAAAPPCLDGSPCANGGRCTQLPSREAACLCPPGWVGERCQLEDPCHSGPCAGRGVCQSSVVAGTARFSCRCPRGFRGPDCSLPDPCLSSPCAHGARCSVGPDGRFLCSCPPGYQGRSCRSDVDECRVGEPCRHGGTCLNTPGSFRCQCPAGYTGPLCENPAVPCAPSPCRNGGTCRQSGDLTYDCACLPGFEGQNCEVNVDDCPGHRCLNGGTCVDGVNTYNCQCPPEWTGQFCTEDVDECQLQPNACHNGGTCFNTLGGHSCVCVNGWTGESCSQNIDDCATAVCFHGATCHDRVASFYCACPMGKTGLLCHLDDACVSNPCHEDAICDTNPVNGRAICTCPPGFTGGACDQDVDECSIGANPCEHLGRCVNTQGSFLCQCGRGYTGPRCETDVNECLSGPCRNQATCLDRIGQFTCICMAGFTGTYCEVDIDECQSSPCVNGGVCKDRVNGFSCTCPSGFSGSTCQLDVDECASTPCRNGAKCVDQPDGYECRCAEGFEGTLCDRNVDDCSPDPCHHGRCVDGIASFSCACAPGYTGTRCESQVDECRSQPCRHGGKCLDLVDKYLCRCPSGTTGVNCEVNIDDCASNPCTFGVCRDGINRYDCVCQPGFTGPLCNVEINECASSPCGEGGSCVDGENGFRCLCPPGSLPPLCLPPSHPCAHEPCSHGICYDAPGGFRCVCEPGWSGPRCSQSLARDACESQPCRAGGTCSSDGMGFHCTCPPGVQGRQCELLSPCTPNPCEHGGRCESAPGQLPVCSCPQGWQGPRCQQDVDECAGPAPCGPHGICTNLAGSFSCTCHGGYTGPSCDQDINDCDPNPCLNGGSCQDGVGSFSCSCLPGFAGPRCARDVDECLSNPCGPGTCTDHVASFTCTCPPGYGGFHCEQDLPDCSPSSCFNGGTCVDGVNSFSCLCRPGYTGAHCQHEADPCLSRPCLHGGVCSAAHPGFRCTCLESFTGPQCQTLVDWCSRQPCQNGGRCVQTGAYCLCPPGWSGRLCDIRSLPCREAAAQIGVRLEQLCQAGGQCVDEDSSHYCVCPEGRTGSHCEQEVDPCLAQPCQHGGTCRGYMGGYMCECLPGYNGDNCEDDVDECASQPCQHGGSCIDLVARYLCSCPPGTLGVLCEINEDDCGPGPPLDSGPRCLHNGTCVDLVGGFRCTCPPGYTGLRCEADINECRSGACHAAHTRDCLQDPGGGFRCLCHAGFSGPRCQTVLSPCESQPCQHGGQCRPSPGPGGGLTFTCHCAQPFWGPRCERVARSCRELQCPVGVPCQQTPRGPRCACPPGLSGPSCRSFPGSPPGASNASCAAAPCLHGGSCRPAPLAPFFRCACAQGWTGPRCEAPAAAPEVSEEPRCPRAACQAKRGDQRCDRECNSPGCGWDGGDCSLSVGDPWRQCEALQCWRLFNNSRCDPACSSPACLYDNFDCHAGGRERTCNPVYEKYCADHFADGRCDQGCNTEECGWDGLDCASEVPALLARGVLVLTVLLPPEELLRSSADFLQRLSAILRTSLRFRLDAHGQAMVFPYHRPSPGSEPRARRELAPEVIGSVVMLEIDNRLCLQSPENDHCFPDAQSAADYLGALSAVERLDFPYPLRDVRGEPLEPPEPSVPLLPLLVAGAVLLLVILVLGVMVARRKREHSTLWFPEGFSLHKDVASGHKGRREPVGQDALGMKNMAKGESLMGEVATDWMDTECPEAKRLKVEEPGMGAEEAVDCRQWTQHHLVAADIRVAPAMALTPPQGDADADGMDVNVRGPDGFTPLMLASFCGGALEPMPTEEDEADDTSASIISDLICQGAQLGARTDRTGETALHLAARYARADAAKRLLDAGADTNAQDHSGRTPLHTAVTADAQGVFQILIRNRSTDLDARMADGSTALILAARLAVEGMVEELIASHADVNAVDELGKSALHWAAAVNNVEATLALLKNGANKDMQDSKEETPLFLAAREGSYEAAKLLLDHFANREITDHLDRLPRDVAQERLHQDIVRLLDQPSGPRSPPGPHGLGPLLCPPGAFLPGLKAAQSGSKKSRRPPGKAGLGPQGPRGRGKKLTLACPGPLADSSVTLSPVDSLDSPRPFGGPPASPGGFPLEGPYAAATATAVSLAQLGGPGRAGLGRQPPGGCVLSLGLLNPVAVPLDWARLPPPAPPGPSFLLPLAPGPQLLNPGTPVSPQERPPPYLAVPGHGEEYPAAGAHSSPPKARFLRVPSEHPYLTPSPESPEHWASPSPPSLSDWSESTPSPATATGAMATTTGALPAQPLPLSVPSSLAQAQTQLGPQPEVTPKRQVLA
# [3] = probe aEGFR binding to arrayed compounds – biochemical, biotinylated probe, 635/667 nm fluorescence, primary screen (AID 1097); conditions: small-molecule microarray, higher = more signal;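 further: probe is a biotinylated anti-EGFR antibody binding compounds printed on slides; score combines fluorescence near 667 nm and signal to noise of each spot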
# [4] = test system: Plasmodium falciparum Sir2 (PF13_0152, Sir2A); experiment: Plasmodium falciparum Sir2A binding compounds – biochemical, small-molecule microarray, 635 nm fluorescence, primary screen (AID 1098); conditions: fluorescence 635 nm, higher = more signal;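 further: score merges spot fluorescence intensity with its signal-to-noise ratio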
# [5] = probe aDKK1 binding to arrayed compounds – biochemical, biotinylated probe, 635/667 nm fluorescence, primary screen (AID 1099); conditions: small-molecule microarray, higher = more signal;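 further: score merges 667nm spot fluorescence with signal to noise across triplicate slides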
# [6] = probe aCHRDL2 binding to arrayed compounds – biochemical, biotinylated probe, 635/667 nm fluorescence, primary screen (AID 1100); conditions: small-molecule microarray, higher = more signal
# [7] = change in splice reporter luminescence, either direction, cell-based, HEK293, spliceosome inhibition project, primary screen (AID 1101); conditions: HEK293 splicing luciferase reporter, 24 h, higher = more signal, called active from +8 up or from −8 down;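 further: HEK293 cells carrying a splicing-competent luciferase reporter gene; test concentration not given here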
# [8] = biological target: Fibroblast growth factor 10 (Homo sapiens) (UniProt O15520); experiment: compounds binding fibroblast growth factor 10 – biochemical, small-molecule microarray, 635 nm fluorescence, primary screen (AID 1102); conditions: FGF10 binding, fluorescence 635 nm, higher = more signal
# Sequence of Fibroblast growth factor 10 (Homo sapiens) (O15520 whole entry, looked up): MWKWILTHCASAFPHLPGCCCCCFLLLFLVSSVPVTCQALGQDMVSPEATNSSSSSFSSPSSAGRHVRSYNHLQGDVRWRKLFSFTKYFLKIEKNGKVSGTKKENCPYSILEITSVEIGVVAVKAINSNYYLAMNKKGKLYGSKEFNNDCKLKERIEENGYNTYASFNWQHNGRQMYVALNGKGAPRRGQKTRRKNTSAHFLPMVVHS
# [9] = test system: glycogen synthase kinase-3 (GSK3A per assay name; protocol says GSK3B); experiment: compounds binding glycogen synthase kinase-3 – biochemical, small-molecule microarray, 635 nm fluorescence, GSK3A, primary screen (AID 1103); conditions: fluorescence 635 nm, higher = more signal; further: the record names both GSK3A and GSK3B
# [10] = biological target: Epidermal growth factor receptor (Homo sapiens) (UniProt P00533); experiment: compounds binding epidermal growth factor receptor – biochemical, small-molecule microarray, 635 nm fluorescence, primary screen (AID 1104); conditions: EGFR binding, higher = more signal;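 further: score merges 667 nm emission intensity with spot signal to noise over triplicate slides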
# Sequence of Epidermal growth factor receptor (Homo sapiens) (P00533 whole entry, looked up): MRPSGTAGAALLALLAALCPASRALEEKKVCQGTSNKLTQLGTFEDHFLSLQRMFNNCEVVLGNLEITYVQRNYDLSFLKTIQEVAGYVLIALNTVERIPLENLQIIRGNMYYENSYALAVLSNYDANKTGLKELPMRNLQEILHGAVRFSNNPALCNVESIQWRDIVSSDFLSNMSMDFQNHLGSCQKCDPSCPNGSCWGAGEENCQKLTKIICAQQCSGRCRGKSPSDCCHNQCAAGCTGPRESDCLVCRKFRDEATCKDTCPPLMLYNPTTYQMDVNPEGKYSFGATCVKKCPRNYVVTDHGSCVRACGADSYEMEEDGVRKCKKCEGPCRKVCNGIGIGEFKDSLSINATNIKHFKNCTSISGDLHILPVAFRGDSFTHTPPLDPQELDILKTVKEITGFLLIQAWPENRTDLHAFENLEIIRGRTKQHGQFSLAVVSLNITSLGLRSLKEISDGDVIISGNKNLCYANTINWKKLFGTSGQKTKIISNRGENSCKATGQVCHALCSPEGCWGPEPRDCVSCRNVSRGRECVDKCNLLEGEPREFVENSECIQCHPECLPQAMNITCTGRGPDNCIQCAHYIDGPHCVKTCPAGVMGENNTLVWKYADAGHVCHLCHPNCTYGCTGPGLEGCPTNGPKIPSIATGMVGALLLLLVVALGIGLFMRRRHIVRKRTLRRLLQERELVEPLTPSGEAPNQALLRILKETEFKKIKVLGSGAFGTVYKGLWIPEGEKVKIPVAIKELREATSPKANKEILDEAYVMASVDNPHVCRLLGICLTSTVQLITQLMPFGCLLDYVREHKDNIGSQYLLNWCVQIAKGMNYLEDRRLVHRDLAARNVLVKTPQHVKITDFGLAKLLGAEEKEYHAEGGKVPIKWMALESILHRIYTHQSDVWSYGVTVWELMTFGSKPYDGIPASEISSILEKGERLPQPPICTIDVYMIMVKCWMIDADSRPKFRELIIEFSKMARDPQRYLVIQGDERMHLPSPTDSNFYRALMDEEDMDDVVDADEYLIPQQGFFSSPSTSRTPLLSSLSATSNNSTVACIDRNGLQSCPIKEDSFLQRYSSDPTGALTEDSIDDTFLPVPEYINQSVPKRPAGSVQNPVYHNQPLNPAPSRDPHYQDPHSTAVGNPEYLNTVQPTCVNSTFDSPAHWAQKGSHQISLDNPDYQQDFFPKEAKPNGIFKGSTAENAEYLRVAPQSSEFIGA
# [11] = biological target: Follistatin-related protein 3 (Homo sapiens) (UniProt O95633); experiment: compounds binding follistatin-related protein 3 – biochemical, small-molecule microarray, 635 nm fluorescence, primary screen (AID 1105); conditions: FSTL3 binding, higher = more signal;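 further: score merges emission near 667 nm and signal to noise per printed spot across three slides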
# Sequence of Follistatin-related protein 3 (Homo sapiens) (O95633 whole entry, looked up): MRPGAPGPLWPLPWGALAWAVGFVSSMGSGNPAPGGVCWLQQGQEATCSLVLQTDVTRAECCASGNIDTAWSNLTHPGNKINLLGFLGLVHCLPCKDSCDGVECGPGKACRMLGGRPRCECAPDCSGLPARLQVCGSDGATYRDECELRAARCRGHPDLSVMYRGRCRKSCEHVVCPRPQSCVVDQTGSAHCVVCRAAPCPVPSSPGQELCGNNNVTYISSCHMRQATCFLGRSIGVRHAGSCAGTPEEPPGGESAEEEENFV
# [12] = biological target: Dickkopf-related protein 1 (Homo sapiens) (UniProt O94907); experiment: small molecules binding DKK1 protein – biochemical, small-molecule microarray, 635 nm fluorescence scan, primary screen (AID 1106); conditions: higher = more signal;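 further: score merges emission near 667 nm with signal to noise over three replicate slides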
# Sequence of Dickkopf-related protein 1 (Homo sapiens) (O94907 whole entry, looked up): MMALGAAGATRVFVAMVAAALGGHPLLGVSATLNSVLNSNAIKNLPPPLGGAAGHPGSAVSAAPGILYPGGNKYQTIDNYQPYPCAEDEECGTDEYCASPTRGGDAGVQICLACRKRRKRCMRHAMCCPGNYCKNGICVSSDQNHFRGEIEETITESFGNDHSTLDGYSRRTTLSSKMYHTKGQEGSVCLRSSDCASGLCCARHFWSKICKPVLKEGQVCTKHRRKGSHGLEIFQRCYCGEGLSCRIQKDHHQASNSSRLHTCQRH
# [13] = test system: Inhibin beta A chain (activin A); experiment: small molecules binding activin A – biochemical, small-molecule microarray, 635 nm fluorescence scan, primary screen (AID 1107); conditions: INHBA, higher = more signal;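 further: mouse activin A protein probed at 4.33 µg/mL on printed slides; score merges bound-protein fluorescence near 667 nm with spot signal-to-noise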
# [14] = test system: Human papillomavirus type 1a protein E7 (residues 44-93); experiment: small molecules binding HPV E7 44-93 – biochemical, small-molecule microarray, residues 44-93, 635 nm fluorescence, primary screen (AID 1108); conditions: fluorescence 635 nm, higher = more signal;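 further: E7 fragment applied at 1 µg/mL in TBST for 1 h at 4 C; score combines spot fluorescence with its signal to noise ratio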
# [15] = hepatitis C replication reporter changes, two-sided – Huh7 cells, luciferase reporter, HCV replication inhibitor project, primary screen (AID 1109); conditions: Huh7 HCV replicon luciferase reporter, 48 h; higher = more signal;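 further: huh7 hepatoma cells harbouring a luciferase neomycin HCV replicon reporter; luciferase luminescence as measure of HCV replicon replication; test concentration not given here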
# [16] = biological target: Left-right determination factor 2 (Homo sapiens) (UniProt O00292); experiment: small molecules binding LEFTY2 protein – biochemical, small-molecule microarray, 635 nm fluorescence scan, primary screen (AID 1110); conditions: higher = more signal
# Sequence of Left-right determination factor 2 (Homo sapiens) (O00292 whole entry, looked up): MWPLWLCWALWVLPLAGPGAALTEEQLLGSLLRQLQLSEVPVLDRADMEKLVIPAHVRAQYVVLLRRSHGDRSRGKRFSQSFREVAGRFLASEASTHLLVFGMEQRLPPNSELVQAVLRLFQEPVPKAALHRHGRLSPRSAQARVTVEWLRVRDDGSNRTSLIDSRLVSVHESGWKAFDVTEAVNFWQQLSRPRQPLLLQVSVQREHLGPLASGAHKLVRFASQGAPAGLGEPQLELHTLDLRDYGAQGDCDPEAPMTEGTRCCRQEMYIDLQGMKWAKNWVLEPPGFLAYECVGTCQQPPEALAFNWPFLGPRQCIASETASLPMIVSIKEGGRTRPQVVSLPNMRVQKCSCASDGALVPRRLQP
# [17] = biological target: Calmodulin-1 (Homo sapiens) (UniProt P0DP23); experiment: small molecules binding calmodulin-1 with EGTA – biochemical, small-molecule microarray, Cy5-labelled CALM1, profiling panel (AID 1111); conditions: Cy5-CALM1 binding fluorescence, higher = more signal;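 further: labelled calmodulin applied in Tris saline Tween buffer holding calcium plus EGTA and DTT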
# [18] = biological target: Calmodulin-1 (Homo sapiens) (UniProt P0DP23); experiment: small molecules binding Ca-loaded calmodulin-1 – biochemical, small-molecule microarray, Cy5-labelled CALM1, plus calcium, artefact control for SMM control-protein annotation, profiling panel (AID 1112); conditions: Cy5-CALM1 binding fluorescence, higher = more signal;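 further: score merges spot fluorescence with signal to noise from triplicate slides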
# [19] = probe aWnt5a binding to arrayed compounds – biochemical, biotinylated probe, 635/667 nm fluorescence, primary screen (AID 1113); conditions: small-molecule microarray, higher = more signal;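 further: score merges 667 nm fluorescence intensity with signal-to-noise per printed feature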
# [20] = probe aShh binding to arrayed compounds – biochemical, biotinylated probe, 635/667 nm fluorescence, primary screen (AID 1114); conditions: small-molecule microarray, higher = more signal;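 further: probe is biotin-labelled aShh protein from a stem cell growth factor screen; measures binding of labelled protein to compounds printed on the slide; score merges feature fluorescence at 667 nm with signal-to-noise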
SMILES,composite z-score [1],composite z-score [2],composite z-score [3],composite z-score [4],composite z-score [5],composite z-score [6],z-score [7],composite z-score [8],composite z-score [9],composite z-score [10],composite z-score [11],composite z-score [12],composite z-score [13],composite z-score [14],z-score [15],composite z-score [16],composite z-score [17],composite z-score [18],composite z-score [19],composite z-score [20]
COc1ccc([Si](C)(C)[C@H]2[C@H](CC(=O)N(CCO)Cc3ccccc3)O[C@@]3(C(=O)N(Cc4ccc(N5CCOC5=O)cc4)c4ccccc43)[C@@H]2C)cc1,0.821,0.361,-0.146,0.614,0.0402,0.32,-1.56 (inactive),0.286,-0.137,0.109,0.276,0.512,0.6,0.162,-2.94,0.23,0.228,0.342,-0.0944,0.493
C=C(/C(=C/C[C@H](OC(C)=O)c1cccc(OCCO)c1)c1cc(C(=O)OC)ccc1OC)C(C)C,-0.0168,-0.609,-0.191,0.86,-0.0559,0.132,-0.846 (inactive),0.306,-0.116,-0.805,-0.948,-0.316,0.576,-0.0954,-0.556,-0.516,-1,-0.551,-0.124,-0.0337
O=C1N(CCS(=O)(=O)c2ccccc2)Cc2ccccc2[C@@H]2OC(c3ccc(OCCCO)cc3)=N[C@]12Cc1ccccc1,1.1,1.01,0.442,1.61,1.22,1.14,-0.127 (inactive),1.37,1.33,0.267,1.33,0.797,0.49,0.427,-1.4,0.533,1.88,0.189,0.0614,0.191
Cc1ccc(S[C@]2(C(=O)NC3CC3)CC(=O)N(Cc3ccccc3C(F)(F)F)[C@@H]2c2ccc(CO)cc2I)cc1,-0.536,-0.654,-0.0899,1.64,0.913,1.1,-2.01 (inactive),-0.28,-0.0828,-0.385,-0.292,-0.425,1.72,0.33,-1.55,-0.659,0.514,1.14,-0.124,0.188
Cc1ccc(S[C@]2(C(=O)NCC(C)C)CC(=O)N(C(C)C)[C@@H]2c2ccc(CO)cc2)cc1,-0.197,-0.534,-0.175,0.0739,0.457,0.696,-0.982 (inactive),-0.475,-0.771,-0.33,-0.196,-0.574,0.727,-0.962,-0.725,-0.594,-0.886,0.134,-0.124,-0.137
NC(=O)NCC#Cc1ccc2c(c1)[C@]1(C(=O)N2)[C@H](c2ccc(OCCO)cc2)N2[C@H](c3ccccc3)[C@H](c3ccccc3)OC(=O)[C@H]2[C@@H]1C(=O)Nc1nc2ccccc2s1,-0.17,-0.0446,-0.0946,0.0284,0.918,1.2,-1 (inactive),0.178,-0.282,-0.345,0.224,-0.463,1.35,-0.107,-0.495,-0.64,0.728,0.789,-0.184,0.046
COCCOC(=O)N1C(=O)[C@@]2(c3cc(C#CCCO)ccc31)[C@H](c1ccccc1OCCO)N1[C@H](c3ccccc3)[C@H](c3ccccc3)OC(=O)[C@H]1[C@@H]2C(=O)NC[C@H](O)c1ccccc1,1.71,0.99,0.0533,1.34,0.704,0.416,-0.428 (inactive),1.16,1.22,0.2,1.35,0.74,0.274,0.722,-1.53,0.449,1.11,0.678,-0.0512,0.275
C=C[C@H](OC)[C@@H](OC(=O)Nc1ccc(OC)cc1)c1ccc(OC)c(O)c1,-1.8,-0.805,-0.373,0.29,-0.387,0.703,-1.48 (inactive),-0.971,-0.761,-1.91,-1.18,-1.61,-0.385,-1.51,0.369,-1.63,-1.07,-0.137,-0.202,0.0062
CCCNC(=O)[C@@]1(Sc2ccc(C)cc2)CC(=O)N(Cc2cc(C(F)(F)F)cc(C(F)(F)F)c2)[C@@H]1c1ccc(CO)cc1I,-1.35,-0.168,-0.118,1.24,0.832,1.11,-2.39 (inactive),-0.544,-0.656,-0.711,-0.372,-0.799,1.08,-0.536,-1.41,-1.58,1.54,1.11,-0.0512,0.0141
C=CCNC(=O)[C@H]1[C@@H]2C(=O)O[C@@H](c3ccccc3)[C@@H](c3ccccc3)N2[C@@H](c2ccccc2OCCO)[C@]12C(=O)N(C(=O)OCCOC)c1ccc(C#CCCO)cc12,1.59,1.12,0.596,0.745,1.73,0.981,-0.485 (inactive),1.35,1.2,0.843,1.24,0.983,1.01,0.188,-2.5,1.06,1.78,1.08,0.0722,0.715
C=CCOC(=O)[C@H]1[C@@H]2C(=O)O[C@@H](c3ccccc3)[C@@H](c3ccccc3)N2[C@@H](c2ccc(OCCOC(=O)[C@H]3C[C@H]4C(=O)N5CCC[C@H]5C(=O)N4[C@H]3c3cccc(OCCO)c3)cc2)[C@]12C(=O)Nc1ccccc12,1.54,1.04,-0.0828,1.52,-0.125,0.297,-0.676 (inactive),0.795,1.31,0.649,0.978,0.732,0.186,1.05,-1.01,0.427,0.384,0.0829,-0.0607,0.263
CC(C)(C)OC(=O)CC[C@]1(C(=O)NCc2ccccc2)COC(c2ccc(OCCCO)cc2)=N1,-0.148,-0.0559,-0.058,1.31,1.07,1.21,-0.264 (inactive),0.361,0.319,-0.716,-0.334,-1.17,0.469,0.326,-0.605,-0.632,0.98,1.11,-0.001,-0.138
COc1ccc(/C=C/C(=O)c2cccc(OCC(=O)OC(C)(C)C)c2)cc1,-0.584,-0.974,-0.304,0.726,0.145,0.436,-0.611 (inactive),-0.189,0.483,-0.693,-0.525,-0.442,0.379,0.268,1.33,-0.606,-0.0784,-0.159,-0.173,-0.2
COCCOC(=O)N1C(=O)[C@@]2(c3cc(C#CC4(O)CCCCCC4)ccc31)[C@H](c1ccccc1OCCO)N1[C@H](c3ccccc3)[C@H](c3ccccc3)OC(=O)[C@H]1[C@@H]2C(=O)Nc1nc2ccccc2s1,0.724,1.09,0.0403,0.81,0.55,0.65,-0.318 (inactive),0.989,1.23,0.45,1.07,0.816,0.995,0.425,-1.51,0.636,1.59,0.941,0.0317,0.275
COc1ccc([Si](C)(C)[C@@H]2[C@@H](CCn3cc([C@H](O)c4ccccc4)nn3)O[C@]3(C(=O)N(C)c4c(Br)cc(C)cc43)[C@H]2C)cc1,0.0639,-0.707,0.0089,-0.384,0.041,0.703,-3.07 (inactive),0.0565,-0.755,-0.212,-0.395,-0.248,0.206,-1.29,-4.23,0.287,-0.0327,0.0747,-0.157,-0.0991
C=CCC(OC(C)=O)[C@@H]1[C@@H](N(Cc2ccc(-c3cccc(C(F)(F)F)c3)o2)C(=O)c2ccc(-c3ccccc3)cc2)c2cc(OCCCO)ccc2N1C(=O)Cc1ccc(OC)cc1 (stereo not given in full),-0.475,-1.16,-0.191,-0.0081,0.109,0.796,-1.07 (inactive),-0.0385,-0.661,-0.574,-0.201,-0.361,1.44,-0.0271,-0.169,-0.236,-1.05,0.897,-0.104,-0.0931
